From PubChem BioAssay
Calls of active or inactive are those of the source.

Legend:
[1] = test system: PRMT1 (protein arginine N-methyltransferase 1); test: PRMT1 binders on small-molecule microarrays, primary screen, biochemical, small-molecule microarray, 635 nm fluorescence (AID 1088); conditions: small-molecule microarray binding, higher = more signal;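 also: binding of Prmt1 protein to compounds spotted on small-molecule microarray slides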
[2] = yeast growth modulation, basal conditions, primary screen, YJM789 clinical isolate, OD600, 24 h (AID 1089);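 also: growth of clinical yeast isolate S. cerevisiae YJM 789 seeded 1000 cells per well; test concentration not given here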; conditions: S. cerevisiae YJM789 growth, higher = more signal, called active from +8 up or from −8 down
[3] = fission yeast growth modulation, primary screen, strain 972, OD600, 24 h, no modulator (AID 1090);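 also: basal condition with compound alone and no growth modifier present; test concentration not given here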; conditions: S. pombe 972 growth, higher = more signal, called active from +8 up or from −8 down
[4] = S. cerevisiae growth modulation with rapamycin, primary screen, strain BY4716, OD600, 96 h (AID 1091); conditions: higher = more signal, called active from +8 up or from −8 down; also: test concentration not given here
[5] = target: Torsin-1A-interacting protein 2 (Homo sapiens) (UniProt Q8NFQ8); test: LULL1 binders on small-molecule microarray, primary screen, cell lysate, human LULL1 lysate, 635/667 nm fluorescence (AID 1092); conditions: hLULL1 lysate binding, 635 nm fluorescence, higher = more signal;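 also: probe is lysate of COS7 cells overexpressing human LULL1; score merges per-feature 667 nm fluorescence with signal-to-noise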
Chain of Torsin-1A-interacting protein 2 (Homo sapiens) (Q8NFQ8 whole entry, looked up): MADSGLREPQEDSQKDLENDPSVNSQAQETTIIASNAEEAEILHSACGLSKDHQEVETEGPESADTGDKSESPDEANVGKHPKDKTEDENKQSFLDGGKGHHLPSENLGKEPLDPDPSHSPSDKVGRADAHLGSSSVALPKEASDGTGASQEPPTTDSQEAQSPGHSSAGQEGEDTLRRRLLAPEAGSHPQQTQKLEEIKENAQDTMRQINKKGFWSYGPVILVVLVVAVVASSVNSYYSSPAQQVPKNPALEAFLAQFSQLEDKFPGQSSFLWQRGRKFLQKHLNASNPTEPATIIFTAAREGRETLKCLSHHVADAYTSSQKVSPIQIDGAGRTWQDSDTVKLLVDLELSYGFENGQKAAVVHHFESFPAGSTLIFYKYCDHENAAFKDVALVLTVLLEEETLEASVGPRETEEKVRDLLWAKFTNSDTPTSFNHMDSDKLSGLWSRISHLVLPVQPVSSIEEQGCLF

[6] = E. coli growth modulation, two-sided OD650, primary screen, E. coli filamentation project, strain DRC41, 24 h (AID 1093); conditions: OD650, 24 h, higher = more signal, called active from +8 up or from −8 down;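 also: MC1000 strain lacking acrAB efflux and sulA so SOS filamentation is blocked; test concentration not given here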
[7] = small-molecule microarray binders of probe aLefty2, primary screen, biochemical, biotinylated probe, 635/667 nm fluorescence (AID 1094); conditions: higher = more signal;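 also: score merges spot fluorescence near 667 nm with spot signal-to-noise ratio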
[8] = test system: Noggin (protein binding on small-molecule microarray); test: Noggin binders on small-molecule microarray, primary screen, biochemical, 635/667 nm fluorescence (AID 1095); conditions: 635 nm fluorescence, higher = more signal;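 also: score merges 667 nm feature fluorescence with signal to noise over triplicate slides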
[9] = target: Neurogenic locus notch homolog protein 3 (Homo sapiens) (UniProt Q9UM47); test: NOTCH3 binders on small-molecule microarray, primary screen, biochemical, 635/667 nm fluorescence (AID 1096); conditions: NOTCH3 binding, 635 nm fluorescence, higher = more signal
Chain of Neurogenic locus notch homolog protein 3 (Homo sapiens) (Q9UM47 whole entry, looked up): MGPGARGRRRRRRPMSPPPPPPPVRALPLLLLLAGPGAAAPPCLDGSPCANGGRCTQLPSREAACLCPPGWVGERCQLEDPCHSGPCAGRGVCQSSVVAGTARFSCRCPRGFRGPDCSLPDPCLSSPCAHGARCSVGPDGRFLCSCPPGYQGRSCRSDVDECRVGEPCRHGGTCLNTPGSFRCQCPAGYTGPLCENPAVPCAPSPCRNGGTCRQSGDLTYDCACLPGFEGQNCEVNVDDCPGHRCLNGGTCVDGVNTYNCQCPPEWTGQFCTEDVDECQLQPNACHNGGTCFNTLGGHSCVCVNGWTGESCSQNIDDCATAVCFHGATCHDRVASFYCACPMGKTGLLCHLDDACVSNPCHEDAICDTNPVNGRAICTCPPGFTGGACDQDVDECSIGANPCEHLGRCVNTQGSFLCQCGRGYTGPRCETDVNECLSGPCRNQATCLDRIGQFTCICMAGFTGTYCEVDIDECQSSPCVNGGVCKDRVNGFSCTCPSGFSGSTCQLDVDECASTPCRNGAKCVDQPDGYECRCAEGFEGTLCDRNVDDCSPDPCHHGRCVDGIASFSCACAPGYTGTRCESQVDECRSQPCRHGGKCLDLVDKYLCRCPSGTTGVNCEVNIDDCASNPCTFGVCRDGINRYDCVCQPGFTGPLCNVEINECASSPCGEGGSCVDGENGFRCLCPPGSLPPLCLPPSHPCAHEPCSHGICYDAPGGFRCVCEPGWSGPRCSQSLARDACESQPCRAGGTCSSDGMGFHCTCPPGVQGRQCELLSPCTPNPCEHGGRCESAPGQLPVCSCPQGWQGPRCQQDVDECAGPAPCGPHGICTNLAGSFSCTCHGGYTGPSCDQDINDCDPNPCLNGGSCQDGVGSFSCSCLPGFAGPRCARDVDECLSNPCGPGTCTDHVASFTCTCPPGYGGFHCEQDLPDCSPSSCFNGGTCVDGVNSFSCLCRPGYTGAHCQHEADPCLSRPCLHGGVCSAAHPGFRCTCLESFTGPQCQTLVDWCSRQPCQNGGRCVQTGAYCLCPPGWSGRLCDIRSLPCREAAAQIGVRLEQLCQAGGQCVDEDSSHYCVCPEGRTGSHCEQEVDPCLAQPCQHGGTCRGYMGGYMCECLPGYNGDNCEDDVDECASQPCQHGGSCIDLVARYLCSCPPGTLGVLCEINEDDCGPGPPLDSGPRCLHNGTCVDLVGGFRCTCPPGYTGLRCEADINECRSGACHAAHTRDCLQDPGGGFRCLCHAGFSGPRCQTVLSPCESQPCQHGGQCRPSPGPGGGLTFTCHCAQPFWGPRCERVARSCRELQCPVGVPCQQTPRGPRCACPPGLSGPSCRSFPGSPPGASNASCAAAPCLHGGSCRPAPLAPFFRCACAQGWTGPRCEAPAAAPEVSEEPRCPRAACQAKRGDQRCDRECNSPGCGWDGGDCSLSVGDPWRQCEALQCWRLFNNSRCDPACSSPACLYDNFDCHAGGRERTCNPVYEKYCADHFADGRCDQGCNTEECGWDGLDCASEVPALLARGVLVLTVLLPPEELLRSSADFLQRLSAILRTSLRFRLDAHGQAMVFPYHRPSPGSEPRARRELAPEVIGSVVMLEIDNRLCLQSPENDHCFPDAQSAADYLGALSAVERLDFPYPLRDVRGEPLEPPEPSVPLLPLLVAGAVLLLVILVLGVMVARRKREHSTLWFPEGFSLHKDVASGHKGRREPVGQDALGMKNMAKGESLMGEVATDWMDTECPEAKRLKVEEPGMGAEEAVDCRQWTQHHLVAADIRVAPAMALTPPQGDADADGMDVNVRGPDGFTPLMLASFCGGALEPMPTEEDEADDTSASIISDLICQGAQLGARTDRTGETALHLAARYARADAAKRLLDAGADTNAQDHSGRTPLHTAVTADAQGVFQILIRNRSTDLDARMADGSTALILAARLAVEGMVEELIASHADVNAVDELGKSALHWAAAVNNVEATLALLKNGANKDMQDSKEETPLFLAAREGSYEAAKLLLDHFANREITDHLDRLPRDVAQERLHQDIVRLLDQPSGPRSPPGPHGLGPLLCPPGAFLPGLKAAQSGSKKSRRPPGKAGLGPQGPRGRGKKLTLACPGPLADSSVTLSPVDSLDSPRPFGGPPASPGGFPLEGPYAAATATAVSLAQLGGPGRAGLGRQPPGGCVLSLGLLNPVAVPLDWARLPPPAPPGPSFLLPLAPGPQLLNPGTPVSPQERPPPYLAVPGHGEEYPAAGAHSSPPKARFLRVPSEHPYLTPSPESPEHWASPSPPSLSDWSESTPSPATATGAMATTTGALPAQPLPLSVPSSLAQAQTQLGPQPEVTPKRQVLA

[10] = small-molecule microarray binders of probe aEGFR, primary screen, biochemical, biotinylated probe, 635/667 nm fluorescence (AID 1097); conditions: higher = more signal;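 also: probe is a biotinylated anti-EGFR antibody binding compounds printed on slides; score combines fluorescence near 667 nm and signal to noise of each spot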
[11] = test system: Plasmodium falciparum Sir2 (PF13_0152, Sir2A); test: pfSir2 binders on small-molecule microarrays, primary screen, biochemical, small-molecule microarray, 635 nm fluorescence (AID 1098); conditions: small-molecule microarray binding, fluorescence 635 nm; higher = more signal;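 also: score merges spot fluorescence intensity with its signal-to-noise ratio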
[12] = small-molecule microarray binders of probe aDKK1, primary screen, biochemical, biotinylated probe, 635/667 nm fluorescence (AID 1099); conditions: higher = more signal;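 also: score merges 667nm spot fluorescence with signal to noise across triplicate slides; reference of the scale not given here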
[13] = small-molecule microarray binders of probe aCHRDL2, primary screen, biochemical, biotinylated probe, 635/667 nm fluorescence (AID 1100); conditions: higher = more signal
[14] = splicing luciferase reporter signal modulators, primary screen, spliceosome inhibition project, cell-based, HEK293, splice +/- reporter (AID 1101); conditions: luminescence, 24 h, higher = more signal, called active from +8 up or from −8 down;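 also: HEK293 cells carrying a splicing-competent luciferase reporter gene; test concentration not given here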
[15] = target: Fibroblast growth factor 10 (Homo sapiens) (UniProt O15520); test: FGF10 binders on small-molecule microarrays, primary screen, biochemical, small-molecule microarray, 635 nm fluorescence (AID 1102); conditions: FGF10 binding, fluorescence 635 nm, higher = more signal
Chain of Fibroblast growth factor 10 (Homo sapiens) (O15520 whole entry, looked up): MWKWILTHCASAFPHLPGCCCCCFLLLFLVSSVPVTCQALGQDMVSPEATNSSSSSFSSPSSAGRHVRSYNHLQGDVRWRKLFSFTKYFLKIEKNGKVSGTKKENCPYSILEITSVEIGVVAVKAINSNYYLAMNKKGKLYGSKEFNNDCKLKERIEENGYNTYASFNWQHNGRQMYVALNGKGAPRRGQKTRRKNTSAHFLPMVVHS

[16] = test system: glycogen synthase kinase-3 (GSK3A per assay name; protocol says GSK3B); test: GSK3 binders on small-molecule microarrays, primary screen, biochemical, small-molecule microarray, 635 nm fluorescence, GSK3A (AID 1103); conditions: small-molecule microarray binding, fluorescence 635 nm; higher = more signal; also: the record names both GSK3A and GSK3B
[17] = target: Epidermal growth factor receptor (Homo sapiens) (UniProt P00533); test: EGFR binders on small-molecule microarrays, primary screen, biochemical, small-molecule microarray, 635 nm fluorescence (AID 1104); conditions: EGFR binding, higher = more signal;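 also: score merges 667 nm emission intensity with spot signal to noise over triplicate slides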
Chain of Epidermal growth factor receptor (Homo sapiens) (P00533 whole entry, looked up): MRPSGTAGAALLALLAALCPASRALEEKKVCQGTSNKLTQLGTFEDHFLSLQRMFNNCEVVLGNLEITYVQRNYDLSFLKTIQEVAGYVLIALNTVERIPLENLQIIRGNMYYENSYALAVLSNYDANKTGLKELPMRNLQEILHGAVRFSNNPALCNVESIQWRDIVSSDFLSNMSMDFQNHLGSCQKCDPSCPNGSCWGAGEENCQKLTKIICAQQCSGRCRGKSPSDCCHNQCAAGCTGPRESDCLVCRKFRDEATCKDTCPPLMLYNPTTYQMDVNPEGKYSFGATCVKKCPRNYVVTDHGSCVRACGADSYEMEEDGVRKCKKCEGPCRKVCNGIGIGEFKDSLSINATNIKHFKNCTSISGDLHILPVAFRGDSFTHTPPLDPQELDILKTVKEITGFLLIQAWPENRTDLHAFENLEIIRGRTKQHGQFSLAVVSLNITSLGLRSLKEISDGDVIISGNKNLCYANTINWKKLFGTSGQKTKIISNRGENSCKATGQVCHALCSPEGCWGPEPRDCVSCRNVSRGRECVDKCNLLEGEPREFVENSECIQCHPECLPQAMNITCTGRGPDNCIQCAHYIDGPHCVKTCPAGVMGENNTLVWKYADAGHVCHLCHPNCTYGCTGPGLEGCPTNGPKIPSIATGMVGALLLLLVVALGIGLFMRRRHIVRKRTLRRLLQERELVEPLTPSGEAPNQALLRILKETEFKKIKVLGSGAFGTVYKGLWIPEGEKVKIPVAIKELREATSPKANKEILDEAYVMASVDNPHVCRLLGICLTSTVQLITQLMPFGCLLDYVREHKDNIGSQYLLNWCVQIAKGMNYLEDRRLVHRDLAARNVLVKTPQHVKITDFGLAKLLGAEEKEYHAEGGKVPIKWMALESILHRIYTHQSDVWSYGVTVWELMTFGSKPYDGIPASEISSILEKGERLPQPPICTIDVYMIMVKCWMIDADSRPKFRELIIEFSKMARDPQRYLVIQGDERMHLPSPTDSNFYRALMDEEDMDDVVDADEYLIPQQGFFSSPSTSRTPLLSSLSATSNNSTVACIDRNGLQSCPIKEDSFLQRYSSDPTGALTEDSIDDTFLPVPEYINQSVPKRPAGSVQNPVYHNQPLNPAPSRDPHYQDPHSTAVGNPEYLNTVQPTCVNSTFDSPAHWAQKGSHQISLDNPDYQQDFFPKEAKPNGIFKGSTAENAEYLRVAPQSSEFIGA

[18] = target: Follistatin-related protein 3 (Homo sapiens) (UniProt O95633); test: FSTL3 binders on small-molecule microarrays, primary screen, biochemical, small-molecule microarray, 635 nm fluorescence (AID 1105); conditions: FSTL3 binding, higher = more signal;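 also: score merges emission near 667 nm and signal to noise per printed spot across three slides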
Chain of Follistatin-related protein 3 (Homo sapiens) (O95633 whole entry, looked up): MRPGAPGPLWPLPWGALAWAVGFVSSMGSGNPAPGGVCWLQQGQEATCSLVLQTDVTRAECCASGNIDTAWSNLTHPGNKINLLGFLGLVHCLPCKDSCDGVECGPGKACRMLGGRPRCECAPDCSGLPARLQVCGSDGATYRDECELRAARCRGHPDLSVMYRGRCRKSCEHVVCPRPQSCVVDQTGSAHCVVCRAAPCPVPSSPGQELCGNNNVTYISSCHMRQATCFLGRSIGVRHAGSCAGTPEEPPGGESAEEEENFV

[19] = target: Dickkopf-related protein 1 (Homo sapiens) (UniProt O94907); test: DKK1 binders on small-molecule microarrays, primary screen, biochemical, small-molecule microarray, 635 nm fluorescence scan (AID 1106); conditions: DKK1 binding, higher = more signal;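 also: score merges emission near 667 nm with signal to noise over three replicate slides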
Chain of Dickkopf-related protein 1 (Homo sapiens) (O94907 whole entry, looked up): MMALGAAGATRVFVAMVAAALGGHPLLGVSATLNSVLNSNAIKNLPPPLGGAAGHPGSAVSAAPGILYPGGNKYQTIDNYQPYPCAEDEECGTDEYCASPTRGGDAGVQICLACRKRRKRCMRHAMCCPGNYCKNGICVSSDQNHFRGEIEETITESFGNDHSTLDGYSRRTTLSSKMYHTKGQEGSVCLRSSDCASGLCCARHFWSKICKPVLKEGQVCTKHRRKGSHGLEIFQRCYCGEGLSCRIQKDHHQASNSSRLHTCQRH

[20] = test system: Inhibin beta A chain (activin A); test: INHBA (activin A) binders on microarrays, primary screen, biochemical, small-molecule microarray, 635 nm fluorescence scan (AID 1107); conditions: small-molecule microarray binding, higher = more signal;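 also: mouse activin A protein probed at 4.33 µg/mL on printed slides; score merges bound-protein fluorescence near 667 nm with spot signal-to-noise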

SMILES	composite z-score [1]	z-score [2]	z-score [3]	z-score [4]	composite z-score [5]	z-score [6]	composite z-score [7]	composite z-score [8]	composite z-score [9]	composite z-score [10]	composite z-score [11]	composite z-score [12]	composite z-score [13]	z-score [14]	composite z-score [15]	composite z-score [16]	composite z-score [17]	composite z-score [18]	composite z-score [19]	composite z-score [20]
NCCCCCCNC(=O)[C@@H]1C[C@@H]2C(=O)N3CCC[C@H]3C(=O)N2[C@@H]1c1cccc(OCCO)c1	1.06	-1.18 (inactive)	-0.822 (inactive)	-0.651 (inactive)	1.74	0.974 (inactive)	0.0686	1.1	0.73	0.0713	1.23	0.0549	0.798	-1.42 (inactive)	0.752	0.851	0.405	1.04	1.2	1.01
COC(=O)[C@H](Cc1ccc(O)cc1)N[C@@H](/C=C/C1CC1)[C@H](O)Cc1ccccc1	0.308	0.687 (inactive)	-0.813 (inactive)	0.0393 (inactive)	-0.243	-0.732 (inactive)	-0.251	-0.0001	-0.0155	-0.0828	-0.61	-0.29	-0.33	1.29 (inactive)	0.357	-0.444	-0.074	-0.119	0.14	-0.322
COCCOC(=O)N1C(=O)[C@@]2(c3ccccc31)[C@H](C(=O)N1CCN(c3ncccn3)CC1)[C@H]1C(=O)O[C@H](c3ccccc3)[C@H](c3ccccc3)N1[C@@H]2c1ccccc1OCCO	1.49	1.13 (inactive)	0.185 (inactive)	7.39 (inactive)	2.61	1.97 (inactive)	-0.0366	1.18	1.07	-0.067	1.33	-0.0994	-0.41	-1.05 (inactive)	1.17	1.31	0.575	1.15	0.778	0.888
O=C1[C@H]2C=C(I)[C@H](C[C@@H]2OCCCCCCO)[C@@]12CO2	-0.134	-1.5 (inactive)	-2.19 (inactive)	-0.384 (inactive)	-0.505	-1.05 (inactive)	-0.121	0.263	1.13	-0.133	0.525	-0.261	0.191	0.0312 (inactive)	0.281	-0.454	0.677	1.39	1.15	1.43
COc1ccc(C(=O)Nc2ccc3c(c2)[C@@]2(O[C@H](CCO)[C@@H]([Si](C)(C)c4ccc(OC)cc4)[C@@H]2C)C(=O)N3Cc2ccccc2)cc1	1.28	-0.0565 (inactive)	-4.96 (inactive)	2.7 (inactive)	1.94	0.629 (inactive)	-0.0124	1.32	0.742	-0.0828	0.578	-0.267	0.546	-4.86 (inactive)	0.517	0.369	0.252	0.527	0.27	1.17
NC(=O)N1C(=O)C2C(C1=O)C1C=C(CCCO)C2C(c2ccc(CN3CCCC3)cc2)N1Cc1sc2ccccc2c1Cl (stereo not given)	0.634	-0.75 (inactive)	-0.399 (inactive)	-1.27 (inactive)	1.97	0.465 (inactive)	-0.208	-0.275	-0.348	-0.112	0.0883	-0.291	0.233	-0.497 (inactive)	0.528	-0.42	-0.243	-0.744	-0.29	-0.0473
CC(C)(C)OC(=O)CC[C@@]1(C(=O)NCCN2CCOCC2)N=C(c2ccc(OCCCO)cc2)O[C@@H]1c1ccccc1CN=[N+]=[N-]	1.09	-0.865 (inactive)	0.258 (inactive)	-1.3 (inactive)	2.96	-1.07 (inactive)	-0.0152	0.167	0.461	-0.0479	1.49	0.455	0.454	-0.268 (inactive)	0.08	0.139	-0.088	-0.205	-0.45	0.67
N#Cc1ccc(-c2cccc(=O)o2)cc1	1	-0.24 (inactive)	-0.537 (inactive)	0.805 (inactive)	0.552	-0.675 (inactive)	-0.212	0.671	0.718	-0.0794	0.306	-0.269	-0.0642	0.862 (inactive)	0.219	0.441	0.506	0.345	0.0771	0.254
COc1cc(C(O)C2C=CC3C(=O)N(c4ccccc4)C(=O)C3N2Nc2ccccc2F)cc(OC)c1OC (stereo not given)	1.54	0.785 (inactive)	0.578 (inactive)	1.32 (inactive)	3.58	-0.629 (inactive)	0.122	0.334	1.09	-0.027	1.41	0.521	0.55	0.392 (inactive)	1.35	1.34	-0.117	0.479	-0.0657	0.519
CCCCCCc1nc(-c2ccc(-c3ccc(Cl)c(Cl)c3)o2)cc2c1[Si](C(C)C)(C(C)C)OC2	-0.849	-0.625 (inactive)	-7.54 (inactive)	3.66 (inactive)	0.582	0.66 (inactive)	-0.159	-0.561	-0.453	-0.257	-0.143	-0.269	0.207	-2.26 (inactive)	-1.31	-1.22	-1.01	-0.816	-0.793	0.522
